Our source for the INHIBITION values is ChEMBL document CHEMBL4513216, “Probing the Open Global Health Chemical Diversity Library for Multistage-Active Starting Points for Next-Generation Antimalarials” (ACS Infect Dis, 2020).

Hit rate of the full screen: of about 69,000 compounds, about 8,600 (12%) showed an effect of 50% or more. The sample holds strong results, similar compounds and a random draw of the others, so the mix is not that of the screen.

This test has as its system Plasmodium berghei. Description: Screen against P. berghei liver stage (PbLuc), transformed with Luciferase, at 10uM. In kind it is functional, HepG2. The settings on record: tested at 10 uM.
Regarding `O=C(NCC1CC1)C1=NOC2(CCN(S(=O)(=O)c3ccc(F)cc3)C2)C1` (stereo unspecified), the INHIBITION is given as -19.1%.
Consider `O=C(NCc1ccccc1)N1C[C@@H]2C[C@H](C(=O)N3CCCC3)[C@H](C1)O2`, for which the INHIBITION is on record as 15.3%.
Regarding `Cc1cc2nc(-c3ccccc3)cc(NCC3CCS(=O)(=O)C3)n2n1` (stereo unspecified), the INHIBITION was -24.6%.
The figure for `Cc1nn(-c2ccc(F)cc2)c2[nH]nc(N)c12` is 46.4%; for `O=C(O)CNc1cc(-c2nccnc2N2CCCC2)c2cc[nH]c2n1` it is 51.8%.
Take `O=C(c1cccnc1)N1CCCC2(COCCN(c3ccccc3)C2)C1` (stereo unspecified): the INHIBITION is 29.7%.
Consider `COCc1nc(CN2C(=O)OC[C@@H]2C(C)C)no1`, for which the INHIBITION is 27.6%.
As to `O=C(NCCCn1cccn1)N1CCCC1c1ccncc1` (stereo unspecified), the INHIBITION is 9.3%.
Regarding `CCc1noc(CNCCn2cc(C)cn2)n1`, the INHIBITION was -9.37%.
For `CCN(c1ccc(C(=O)NCCCN2CCCC2)cc1)S(=O)(=O)CC`, the INHIBITION was -7.11%.
Consider `O=C(CN1CCCC1Cn1cncn1)Nc1ccc(Cl)cn1` (stereo unspecified), for which the INHIBITION was found to be 80%.
On to `CSCc1cc(C(=O)NC2(C#N)CCSC2)ccc1F` (stereo unspecified), for which the INHIBITION is given as -77.6%.
Consider `CCN1CCN(C2CCN(Cc3nc(-c4ccoc4)no3)CC2)C1=O`, for which the INHIBITION is given as 26.3%.
Turning to `CCS(=O)(=O)c1ccccc1N1CCC(NC(=O)NC2CCCC2)CC1`, the INHIBITION is given as -28.9%.
Regarding `CSCC(=O)N[C@H]1CC[C@H](Nc2nccc(-c3ccncc3)n2)C1`, the INHIBITION is on record as 14.2%.
The figure for `Cc1cncc(C(=O)N2Cc3ccccc3C3(CCN(C)CC3)C2)c1` is 39.2%; for `C[C@H]1C[C@@H]2CCN(Cc3ccco3)C[C@H]2O1` it is 46.2%.
Turning to `CCc1noc(C2CCCCN2C(=O)c2ccoc2C)n1` (stereo unspecified), the INHIBITION was 22.1%.
Consider `Clc1cc(Cl)cc(OCCN2CCC(n3cncn3)CC2)c1`, for which the INHIBITION came out at 62.4%.
`Cc1noc(C)c1CN1CCc2ncc(Cn3cccn3)n2CC1`: the INHIBITION is on record as 26%.
In the case of `Cc1nc(C)n(CC2CN(Cc3cccc(C#N)c3)CCO2)n1` (stereo unspecified), the INHIBITION is 10.5%.
For the compound `O=C(NCC1CCCO1)c1coc(Cn2cnc3ccccc32)n1` (stereo unspecified), the INHIBITION worked out at 69.1%.
Consider `CNc1cncc(C2CCCN2Cc2ccn(C)n2)n1` (stereo unspecified), for which the INHIBITION is given as 51.5%.
`O=S(=O)(CC1CCCCO1)Nc1cnn(CC(F)F)c1` (stereo unspecified): the INHIBITION came to 9.76%.
For `CCc1cnc(N)nc1NCCCn1nc(C)nc1C`, the INHIBITION amounted to 14.6%.
For the compound `Fc1cccc(CN2CCC[C@@H](Cn3nnc(-c4ccccn4)n3)C2)c1`, the INHIBITION is reported as 40.1%.
In the case of `O=C(c1ccsc1)N1C[C@@H]2CCN(C(=O)c3cscn3)[C@@H]2C1`, the INHIBITION is 27.5%.
As to `COc1cccc(N2CCN(CC(O)c3cc(C)sc3C)CC2)c1` (stereo unspecified), the INHIBITION is given as 63.1%.
As for `Cc1nn2c(N3CCCC(C#N)C3)cc(-c3ccccc3)nc2c1C` (stereo unspecified), the INHIBITION is listed as 19.5%.
Take `Cn1c(CN2CCCCC2)cc(=O)c(O)c1CN1CCCCC1`: the INHIBITION was 74%.
Consider `CCOc1ccc2oc(-c3cn(C)nc3C)c(O)c(=O)c2c1`, for which the INHIBITION was 25.9%.
Regarding `CC(Cn1cccn1)NC(=O)N(C)Cc1cnn(C)c1` (stereo unspecified), the INHIBITION came out at 22.6%.
As to `CCn1c(CC2CCN(C(=O)C3COCCO3)CC2)nn(C)c1=O` (stereo unspecified), the INHIBITION is on record as 9.56%.
As for `Cc1cc(C)n(C2CCCN(C(=O)Cc3cccc(F)c3)C2)n1` (stereo unspecified), the INHIBITION is 19.4%.
In the case of `Cc1nc(C(C)C)sc1C(C)N(C)C(=O)c1ccc(=O)n(C)n1` (stereo unspecified), the INHIBITION was -19.7%.
With `c1csc(CN2CCO[C@H]3[C@H](OCCN4CCCC4)CC[C@@H]32)n1`, the INHIBITION is 16.8%.
Then `COc1ccc(-c2nc3c([nH]2)CCNC3C(=O)O)c2ccccc12` (stereo unspecified), with 55.4%; and `Cc1ccc(CN2Cc3nccn3CC(Cn3cccn3)C2)s1` (stereo unspecified), with 45.7%; and `CN(C)C(=O)CN1CCC2(COCc3cnc(N4CCOCC4)nc32)C1` (stereo unspecified), with 19.4%.
Then `CN(C)CCCNC(=O)c1cc(Cl)ccc1Cl`, with 4.93%; and `Cc1noc(C)c1CNc1cccc(C(=O)N2CCCC(O)C2)c1` (stereo unspecified), with 20.6%; and `Cc1cc(S(=O)(=O)N2CCCc3cc(F)c(F)cc32)sc1C(=O)O`, with 33.7%.
The figure for `CN(C)CC1(O)CCCN(Cc2ccccc2OCC(=O)N(C)C)C1` (stereo unspecified) is 47.6%; for `CN(C)c1cccc(C2CCCN2S(=O)(=O)c2cn(C)cn2)n1` (stereo unspecified) it is -52.6%; for `CCn1c(C)nnc1CN(C)C1CCN(Cc2nnc(C3CC3)o2)C1` (stereo unspecified) it is 36.1%.
Take `Cc1nc(CCCNC(=O)C2CC(=O)N(C3CCCC3)C2)sc1C` (stereo unspecified): the INHIBITION is 44.7%.
With `Cc1noc(C)c1CN1CCCC(c2noc(C3CC3)n2)C1` (stereo unspecified), the INHIBITION is on record as -12.2%.
Regarding `CC(C)C1CN(C(=O)c2cc(=O)[nH]c(=O)[nH]2)CCC(=O)N1CC1CC1` (stereo unspecified), the INHIBITION is given as 9.35%.
`CCc1nc(CN2CCN(C(=O)c3cnccn3)CC2)cs1`: the INHIBITION is given as 9.94%.
Regarding `Cc1cc(N2CCCC(c3[nH]ncc3Cc3ccccc3)C2)nc(N)n1` (stereo unspecified), the INHIBITION was determined as 86.8%.
The figure for `CCc1ncnc2c1CCN(Cc1ccc3c(c1)OCO3)CC2` is -6.39%; for `CCC(CN1CCCC1)n1cncc1-c1cnn(-c2ccc(F)cc2)c1` (stereo unspecified) it is 43.55%; for `Cc1cccc(-n2ncc(C(=O)NCC3CCS(=O)(=O)C3)c2C)c1` (stereo unspecified) it is -33.9%.
For the compound `O=S(=O)(N1CCOCC1)N1CCc2sccc2C1`, the INHIBITION was 76.8%.
`CCN1CCN(c2ncc3c(=O)n(Cc4ccco4)ccc3n2)CC1`: the INHIBITION stood at 67.5%.
The figure for `COC(=O)NCC(=O)NC1(C)CCc2ccccc2C1` (stereo unspecified) is 7.3%; for `COCCN1C[C@@H]2[C@@H](OC)CCN(Cc3ccco3)[C@@H]2C1` it is 22.2%.
Turning to `O=C(c1ccccn1)N1CCC(S(=O)(=O)c2ccccc2)C1` (stereo unspecified), the INHIBITION is listed as 45.5%.
With `Cc1cc(C2CCCN(S(=O)(=O)c3cn(C)cn3)C2)ccn1` (stereo unspecified), the INHIBITION is 12.8%.
Regarding `CCS(=O)(=O)c1ccccc1N1CCC(NC(=O)c2ccc[nH]2)CC1`, the INHIBITION is 18.4%.
As to `COCCCN(CCOC)Cc1nc2c(cnn2C)c(=O)[nH]1`, the INHIBITION is given as 25.1%.
Consider `CC(O)c1cnn(-c2ccccc2)c1` (stereo unspecified), for which the INHIBITION amounted to -6.04%.
Then `COCCN1C(=O)CCC12CCCN(C(=O)NC(C)C)CC2` (stereo unspecified), with 18.6%; and `CS(=O)(=O)N1C[C@@H](O)[C@H](N2CCN(c3ccccc3)CC2)C1`, with -18.8%.
With `CCOc1ccc2cc(C(=O)N3CCn4c(CC)nnc4C3)[nH]c2c1`, the INHIBITION stood at 0.411%.
As for `Cn1cnc(S(=O)(=O)N2CC3(CCN(Cc4ccncc4)C3)C2)c1`, the INHIBITION turned out to be 21.3%.
Then `CCc1nccn1C1CCCN(C(=O)c2ccc(-n3ccnc3)cc2)C1` (stereo unspecified), with 33.3%; and `CC(C)[C@@H]1CN(CCOc2ccccc2)C[C@H]1NS(=O)(=O)N(C)C`, with 33.2%; and `CSCCC(NC(N)=O)C(=O)NCc1cnn(-c2ccccc2)c1` (stereo unspecified), with 29.8%.
`Cc1cc(CN(C)Cc2csc(-c3cccs3)n2)n[nH]1`: the INHIBITION is 57%.
Take `O=C(CSCC1CC1)N1CCc2[nH]nc(COc3ccccc3)c2C1`: the INHIBITION is given as 11.9%.
Then `CC1=Nc2c(c(=O)[nH]n2C(C)C)C(c2ccc3ncccc3c2)S1` (stereo unspecified), with 80%; and `O=C1[C@@H]2CCN(Cc3ccccn3)C[C@@H]2OCCN1c1ccccc1`, with 10.1%.
Take `COc1ncc(NC(=O)Nc2cc(C)ccc2OC)cn1`: the INHIBITION is on record as 42.6%.
The figure for `CCCc1n[nH]c(C2CN(C(=O)c3cccnc3N(C)C)CCO2)n1` (stereo unspecified) is 16.9%.
The figure for `CNc1cc(C2CCCN2C(=O)CCc2cnn(C)c2C)ccn1` (stereo unspecified) is 14.6%; for `Cn1cccc1C(=O)N1CC2(CCN(C(=O)c3cccnc3)C2)C1` it is 32.1%.
For `O=C(NCCN1CCCCCC1=O)c1ccc(=O)[nH]n1`, the INHIBITION was 33.7%.
The figure for `CC(=O)N1CCCC1c1nnc2n1CCCCC2` (stereo unspecified) is -2.37%.
`Cn1cncc1-c1nnc([C@H]2CCN(Cc3ccc(F)c(F)c3)C2)o1`: the INHIBITION was determined as 11.4%.
For the compound `COc1ccc2c(c1)OCC(CNC1CCc3nc(C)nn3C1)=C2` (stereo unspecified), the INHIBITION is 85.2%.
The figure for `Cn1ccnc1CN1CCC2(COCCN(Cc3ccsc3)C2)C1` (stereo unspecified) is 25.1%; for `CCn1ncc(CN(C)C(=O)c2cc(C(F)(F)F)n(C)n2)c1C` it is 1.86%; for `CCn1nc(C)cc1C(=O)N1C[C@H]2CCC[C@@]2(COc2ccccn2)C1` it is -36.9%.
Turning to `O=C(c1ccc2c(c1)OCO2)N1CCCC(n2ccnc2)C1` (stereo unspecified), the INHIBITION is recorded as -9.37%.
With `Cc1noc(C)c1CN(C)Cc1csc(-c2ccc(C(C)C)cc2)n1`, the INHIBITION stood at 91.1%.
The figure for `Cc1cc(Oc2ccccc2)nc(C2CCCCN2)n1` (stereo unspecified) is 16.5%; for `O=C(CCc1ccc2c(c1)OCO2)N1CCCCC1Cn1cccn1` (stereo unspecified) it is -0.219%.
The figure for `COc1ncc(NCc2ccc(Cl)c(Cl)c2)cc1C(N)=O` is 71.8%; for `CNC(=O)c1cc(C)n(-c2ccccc2)n1` it is 36.2%; for `COc1cccc(S(=O)(=O)CCN2CCC3(CC2)OCCO3)c1` it is 60%.
As for `CCc1ccc(C(N)c2cccc(S(C)(=O)=O)c2)cc1` (stereo unspecified), the INHIBITION is 48.1%.
Take `CCOc1cc(CNCc2ncc[nH]2)c(Cl)cc1OC(C)C`: the INHIBITION was determined as 33.1%.
Consider `c1ccc(-c2ccc3nc(C4CCN(CC5CC5)CC4)nn3c2)cc1`, for which the INHIBITION worked out at 6.8%.
As for `CCCc1ccc(S(=O)(=O)NCCNC(=O)c2ccoc2)cc1`, the INHIBITION came out at 5.05%.
Then `O=C(c1ncccn1)N1C[C@@H]2COC[C@]2(c2nnc(C3CC3)o2)C1`, with -36.5%; and `CCN(Cc1nccs1)Cc1cc(Cl)ccc1OC`, with 15.3%; and `COc1ccccc1C1CNC(=O)c2nc(-c3ncc[nH]3)[nH]c2C1` (stereo unspecified), with 1.81%.
Then `O=C(NCc1ccccn1)NC1CCCN(c2ncccn2)C1` (stereo unspecified), with 23%.
For the compound `CN(C)C(=O)CN1CCOCC2(CCN(c3ncc(F)cn3)CC2)C1`, the INHIBITION stood at -3.26%.
For the compound `CC(=O)N1CCCN(C(=O)c2oc(Br)cc2C)CC1`, the INHIBITION amounted to 58.5%.
Turning to `CCNC(=O)c1ccc(CNCc2c(C)nn(C)c2N(C)C)cc1`, the INHIBITION is on record as 58.8%.
Take `Cc1csc(N2CCN(C(=O)C(C)n3cncn3)CC2)n1` (stereo unspecified): the INHIBITION is reported as 60.5%.
Consider `Cc1nc(C2CN(C)CCO2)cc(N2CCC(C(N)=O)CC2)n1` (stereo unspecified), for which the INHIBITION stood at -20.2%.
Then `CN(Cc1cnn(C)c1)C(=O)Cn1c(CS(C)(=O)=O)nc2ccccc21`, with -7.11%.
For the compound `COc1cc(C)nc(N2CCN(C(C)c3nc(C)no3)CC2)n1` (stereo unspecified), the INHIBITION is recorded as -72.5%.
